The full list was thinned out, with hits kept by preference.
Tgondii IFNg: inhibitors of Toxoplasma gondii growth with IFN-gamma. AID 1259416. actives 3.8% (n = 69,000). Toxoplasma gondii growth in IFN-gamma-treated host cells; stronger effect = lower value. activity change, negative = inhibition, % (test concentration not listed); in the data active = activity change below about -70%, passing the limit was not always enough;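 also: host cells are HeLa cells infected with Toxoplasma gondii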
Numbers without * were called inactive; i = inactive; ! = repeats disagree.

SMILES	Tgondii IFNg
Cc1ccc(S(=O)(=O)N2CCC3(CCC(C(=O)N4CCCC4)O3)C(C)C2)cc1F (stereo unspecified)	-8
O=C(O)CCc1ccc(NCc2cccc(Oc3ccccc3)c2)cc1	14
Cn1cc2c3c(cccc31)CN(C(=O)c1ccc(Cl)nc1)CC2	0
CCCc1cc(-c2cc(NC3CCNCC3)nc3[nH]ccc23)nc(C)n1	-80*
CN1CCN(CCC(=O)N2CCN(c3nsc4ccccc34)CC2)CC1	25
CCn1ncc2c1CN(Cc1c(C)noc1C)CC2COC (stereo unspecified)	-3
CC1CCN(S(=O)(=O)c2ccc3c(c2)CCC(=O)N3CC(=O)NCc2ccc3c(c2)OCO3)CC1	-27
CCc1cc(N2CCN(CC(=O)OC)C(=O)C2)nc(N2CCOCC2)n1	6
Cc1nc(CNC(=O)CCc2ccccc2O)cs1	3
C[C@H]1CN([C@@H](C)CO)C(=O)c2cc(NS(=O)(=O)c3ccc(F)cc3)ccc2O[C@@H]1CN(C)C(=O)Nc1ccccc1	-12
O=C(c1cc2cccnc2n(Cc2ccc(F)cc2)c1=O)N1CCCCCC1	-12
CCCc1cc(C(=O)N2CCCC(c3[nH]ncc3-c3ccccc3)C2)ccn1 (stereo unspecified)	-3
COc1cccc(NC(=O)c2nc(Nc3ccccc3)c3ccccc3n2)c1	-76*
Cn1nc(-c2ccccn2)c2c1NC(=O)CC2c1csc(-c2ccccc2)n1 (stereo unspecified)	-11
O=C(NCCN1CCOCC1)c1csc(-c2ccc(N3CCCC3)nc2)n1	-100*
CC(C)(C)[S@](=O)N1Cc2cc(C(=O)NC3CCC3)nc(-c3cccc(Br)c3)c2[C@@H]1CCO	-75*
CCc1ccc(C(=O)N2CCC3(CC2)Nc2cc(OC)ccc2-n2cccc23)cc1	16
O=C(c1cccn2c(-c3ccc(F)cc3)nnc12)N1CCC(O)(c2ccc(Cl)cc2)CC1	-34
Cc1cc(NC(=O)c2ccoc2COc2ccccc2)no1	-25
Cc1[nH]cnc1-c1nccn1-c1ccc2c(c1)CCC2	3
O=C1NCC2(CCCN(C(=O)c3cc(-c4ccccc4)nc4ccccc34)C2)O1 (stereo unspecified)	2
CN(C)C(=S)SCc1ccccc1C(=O)Oc1c(Cl)cccc1Cl	-2
COc1ccc(-c2nc3c(s2)CN(S(=O)(=O)c2cc(C)cc(C)c2)CC3)cc1OC	-125*
CN(C)CC(=O)N1CCc2[nH]nc(-c3ccc(F)cc3)c2CC1	-27
Cc1ccc(S(=O)(=O)N2CCC3(CC3C(=O)Nc3cccc(F)c3)C2)cc1F (stereo unspecified)	-65
SMILES	Tgondii IFNg
Cc1csc2c(N3CCC4(CCC(=O)N(C)CC4)CC3)ncnc12	6
Oc1cccc(-c2ccc(NC3CCCC3)nn2)c1	13
O=C(c1cnc2c(O)cccn2c1=O)N1CCOC(C(F)(F)F)C1 (stereo unspecified)	-24
Cc1cc(C)c(C(=O)N2CCN(C)C(C(=O)O)C2)c(=O)[nH]1 (stereo unspecified)	3
COc1ccc(OCCNC(=O)c2cccs2)cc1	2
Cc1nnc(-c2ccc(C(C)N3CCCCC3)cc2)s1 (stereo unspecified)	1
CSc1ccc(C2c3[nH]c4ccccc4c3CCN2C(=O)c2ccc3c(c2)OCO3)cc1 (stereo unspecified)	209
CNC(=O)CC1C(=O)NCCN1Cc1c(C)cc(C)cc1-n1cccn1 (stereo unspecified)	1
Cc1cccc(NC(=O)C(=O)NCCc2csc(-c3ccc(F)cc3)n2)c1	-38
Clc1ccc(-c2nc(NCCCN3CCc4ccccc4C3)c3ccccc3n2)cc1	64
CCOC(=O)c1ccc(NC(=O)N2CCC3(CC2)Nc2ccccc2-n2cccc23)cc1	130
COc1ccc(-n2ccnc2CN2CC[C@H](O)C[C@@H]2C(=O)O)cc1	-20
Cc1nonc1C1CCCN1C(=O)CC12CC3CC(CC(C3)C1)C2 (stereo unspecified)	-5
CCC(C(=O)N1CCN(c2ncccn2)CC1)n1c2ccccc2c2cnn(C)c(=O)c21 (stereo unspecified)	-86*
NS(=O)(=O)c1ccc(NC(=O)c2ccc(-c3cc(Cl)ccc3Cl)o2)cc1	-100*
Cc1cc(-c2cnc(N3CCOCC3)nc2C2CCN(CC3CCC=CO3)CC2)on1 (stereo unspecified)	38
Cc1cccnc1CN(C)C(=O)c1ccc(S(N)(=O)=O)cc1	1
Cc1ccc(/C(=C\CN2CCCC2)c2ccccn2)cc1	0
S=c1sc2ccccc2n1CCn1c(=S)sc2ccccc21	23
COc1cccc(-c2nc3c(s2)CN(S(=O)(=O)c2ccc(C)cc2)CC3)c1	-54
COc1cccc(-c2nc3c(s2)CN(S(=O)(=O)c2ccccc2C)CC3)c1	-107*
CCN(CC)c1ncnc2c1cnn2CC(=O)NCc1cccc(OC)c1	84
CN1CCN(S(=O)(=O)c2ccc(C(=O)NC3CCCCC3)cc2)CC1	-6
OCCN1CCN(CCCN2c3ccccc3Sc3ccc(C(F)(F)F)cc32)CC1	-97*!
Clc1ccc(/C=C2\CCCC3C2=NNC3c2ccc(Cl)cc2)cc1 (stereo unspecified)	-92*
SMILES	Tgondii IFNg
COc1ccc(-c2nc(C)c(CCNC(=O)C(=O)Nc3ccccc3)s2)cc1	1
CC(=O)NCCc1csc(-c2cccc(F)c2)n1	102
COc1ccc2c3c(n(C)c2c1)[C@@H](CO)N(Cc1nccs1)CC31CCN(C(=O)CN(C)C)CC1	5
Cc1ccc(N2CCN(C(=O)c3cn4c(n3)COCC4)CC2)cc1	446
C[C@H](CO)N1C[C@H](C)[C@@H](CN(C)C(=O)Nc2cccc(F)c2)Oc2cc(C#CC3(O)CCCC3)ccc2S1(=O)=O	-93*
CCCN1CCN(C(=O)c2nc(-c3ccc(C)cc3)n3c2CCCCC3)CC1	240
CCc1ccc(NC(=O)N2CCc3nc(-c4ccc(OC)c(OC)c4)sc3C2)cc1	-79*
COc1ccc2c3c([nH]c2c1)[C@@H](CO)N(C(=O)CN(C)C)CC31CN(CC2CC2)C1	-5
CCN(CC)c1ccc(NC(=S)NC(=O)c2ccc(OC)cc2)cc1	-10
CC(C)CN1C(=O)CCc2cc(NC(=O)CCc3ccccc3)ccc21	-98*
COc1cccc(NC(=O)Nc2ccc3c(c2)C(=O)N(C)C[C@H](OC)[C@H](C)CN[C@H](C)CO3)c1	73
COc1cccc(CNC(=O)c2cc3c(s2)CCN3C(=O)CN(C)C)c1	-6
O=C(CN1CCC(n2nnc3cc(C(F)(F)F)ccc32)CC1)N1CCc2ccccc21	-81*
O=C(NC1CCCCCC1)c1nc(Nc2ccccc2)c2ccccc2n1	-85*
COc1ccccc1NC(=O)NCC(c1cccnc1)c1cn(C)c2ccccc12 (stereo unspecified)	i
Clc1ccc(C(Cn2ccnc2)OCc2ccc(Sc3ccccc3)cc2)c(Cl)c1 (stereo unspecified)	-78*
Cc1nc(-c2ccc(F)cc2)sc1CCNC(=O)c1ccccc1Br	-14
CCOCC12CCCOC1CCN(C(=O)c1ccncc1)C2 (stereo unspecified)	-3
O=C(Cn1cnc2c([nH]c3ccc(F)cc32)c1=O)N1CCN(c2ccccn2)CC1	-22
CC(NC(=O)c1cnnn1-c1ccccc1)c1ccccc1-n1cccn1 (stereo unspecified)	0
CCN(CC)c1nc(Nc2ccc(OC)cc2)nc(Nc2ccc(OC)cc2)n1	-97*
Clc1ccccc1-c1cc(C2CCN(Cc3cccnc3)CC2)[nH]n1	10
O=c1c(C(c2cccnc2)c2c(O)nc3n(c2=O)CCS3)c(O)nc2n1CCS2	13
Cc1ccc(-c2ccc(F)cc2O)c2cccnc12	-66
Cc1oc(-c2ccc(NC(=O)C3CC3)cc2)nc1Cn1cccn1	-13
